Assay outcomes as filed in PubChem BioAssay.
nsP2pro inh = inhibitors of chikungunya virus nsP2 protease; Q8JUX6; FRET peptide cleavage, nsP2pro, fluorescence 1 h; Potency, µM (highest dose often 24.9 µM), for the others: top-dose activity change, negative = inhibition, usual class: inhibitors; actives 1.1% (n = 31,000); also: nearly all actives have a fitted effect of over 60% in size
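FRET cleavage of 2.5 uM peptide 2 by 150 nM CHIKV protease domain at pH 8.0 (Tris, Tween 20). Compounds at 7 concentrations (up to 25 uM) preincubated 15 min. Fluorescence read after 1 h at room temperature.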
CHIKV nsP2 cell = inhibits CHIKV nsP2 protease in cells; cell-based CHIKV nsP2 protease reporter assay; shares compounds with nsP2pro inh; actives 10% (n = 450); Potency, µM (doses to about 51.1 µM), inactives show at the highest dose activity change, negative = inhibition, actives largely listed as inhibitors; also: nearly all actives have a fitted effect of over 70% in size
NSP2 full ctr = selectivity test for CHIKV nsP2 protease inhibitors: full-length NSP2; shares compounds with nsP2pro inh; Full-length CHIKV NSP2 protease enzymatic counterscreen; Potency, µM (top dose mostly 50.7 µM), inactives show at the top dose activity change, negative = inhibition, most hits filed as inhibitors; actives 39% (n = 410); AID 1964101; also: nearly all actives have a fitted effect of over 65% in size
Furin counter = selectivity counter-screen for CHIKV nsP2 protease inhibitors: human furin | shares compounds with nsP2pro inh | Recombinant human furin enzymatic counterscreen, fluorogenic substrate | Potency, µM (series often up to 50.6 µM), inactives show at the top dose activity change, negative = inhibition, most hits filed as inhibitors | actives 6% (n = 410) | AID 1964102
nsP2 NS23 pep = selectivity test for CHIKV nsP2 protease inhibitors: endogenous NS2/3 peptide | shares compounds with nsP2pro inh | Purified CHIKV nsP2 protease, endogenous NS2/3 peptide cleavage | Potency, µM (doses to about 51 µM), for inactives: at the highest dose activity change, negative = inhibition, actives largely listed as inhibitors | actives 34% (n = 410); also: nearly all actives have a fitted effect of over 55% in size
Papain cs = inhibits papain in a CHIKV nsP2 protease selectivity counterscreen | shares compounds with nsP2pro inh | purified papain protease activity, enzymatic inhibition | Potency, µM (series often up to 51 µM), for inactives: top-dose activity change, negative = inhibition, actives largely listed as inhibitors | actives 5% (n = 410)
Target sequence (P00784 whole entry, looked up): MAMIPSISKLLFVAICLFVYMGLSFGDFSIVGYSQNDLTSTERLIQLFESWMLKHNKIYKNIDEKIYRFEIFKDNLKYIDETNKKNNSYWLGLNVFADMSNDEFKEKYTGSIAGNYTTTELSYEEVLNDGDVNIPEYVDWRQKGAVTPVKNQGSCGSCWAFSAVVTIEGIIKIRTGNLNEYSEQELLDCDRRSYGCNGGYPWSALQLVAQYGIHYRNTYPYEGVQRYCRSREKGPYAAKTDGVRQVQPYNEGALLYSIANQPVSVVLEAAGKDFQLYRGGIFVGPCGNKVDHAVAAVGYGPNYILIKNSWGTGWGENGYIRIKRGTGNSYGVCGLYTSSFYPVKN
nsP2pro conf qHTS = confirmation of CHIKV nsP2 protease inhibitors; AID 1964105; Potency, µM (highest dose often 25.5 µM), for inactives: at the highest dose activity change, negative = inhibition, usual class: inhibitors; actives 43% (n = 410); CHIKV nsP2 protease enzymatic activity, qHTS; shares compounds with nsP2pro inh; also: nearly all actives have a fitted effect of over 75% in size
HCV NS3 4A cs = inhibits HCV NS3/4A protease in an nsP2pro selectivity counterscreen; shares compounds with nsP2pro inh; HCV NS3/4A protease biochemical counterscreen; Potency, µM (doses to about 50.9 µM), usual class: inhibitors; actives 20% (n = 410); AID 1964106; also: nearly all actives have a fitted effect of over 55% in size
* hit, by the source's call; i = inactive; ? = inconclusive; . = no result given; [ ] = remark or other dose. Only a selection was taken, and hits are over-represented in it overall. Calls follow the shape of the full dose curve. % is scaled to controls: 0 for no effect and ±100 for the full control effect; potency is read from the fitted curve at half-maximal effect.

SMILES	nsP2pro inh	others
O=[S+]1([O-])NC2(CCCN(Cc3ccsc3)C2)CNc2ccccc21 (stereo not given)	i
O[C@@H]1C[C@@H](c2nc(Cc3ccc(F)cc3Cl)no2)N(Cc2ccc(OC(F)(F)F)cc2)C1	i
O=C1C2CC=CCC2C(=O)N1SC(Cl)(Cl)Cl (stereo not given)	1.8µM*	CHIKV nsP2 cell=?;NSP2 full ctr=2.9µM*;Furin counter=-3%;nsP2 NS23 pep=5.8µM*;Papain cs=-5%;nsP2pro conf qHTS=0.9µM*;HCV NS3 4A cs=?
O=C(Nc1ccc(N2CCOCC2)c(C(=O)O)c1)c1ccc(Br)cc1	3.5µM*	CHIKV nsP2 cell=11%;NSP2 full ctr=2.9µM*;Furin counter=?;nsP2 NS23 pep=6.5µM*;Papain cs=3%;nsP2pro conf qHTS=5.7µM*;HCV NS3 4A cs=1.6µM*
CCOC(=O)c1cccc(-n2cnc(/C=C3\NC(=O)N(CC(=O)OC(C)(C)C)C3=O)c2)c1	i
FC(F)(F)c1ccc(N2CCN(C(=S)Nc3ccccn3)CC2)cc1	-14%
Cc1cc(C(=O)NCC2(COc3ccc(S(C)(=O)=O)cc3)C[C@@H](O)[C@@H](O)C2)n(C)n1 (stereo not given in full)	i
CN1CC(=O)N(C2CCCCC2)Cc2c(NCCO)ncnc21	-3%[39.2 µM]
N#Cc1ccc(-c2ccc(CNc3ccc(C4CCNCC4)cc3)o2)cc1	-8%
O=C(O/N=C1\c2ccccc2-c2nc3ccccc3nc21)c1ccco1	?	CHIKV nsP2 cell=1%;NSP2 full ctr=3.7µM*;Furin counter=-10%;nsP2 NS23 pep=?;Papain cs=2.6µM*;nsP2pro conf qHTS=3.2µM*;HCV NS3 4A cs=i
CC(C)(C)N(C[C@@H](O)[C@H](Cc1ccccc1)NC(=O)O[C@H]1CO[C@H]2OCC[C@H]21)[S+](=O)([O-])c1ccc(N)cc1	-1%
CC1=C2CC(=O)C(C)CC/C=C(\C)CC2(O)OC1=O (stereo not given)	-9%
O=C(O)c1ccc(C(=O)O)cc1	-20%
Cc1cnc(-c2ccccc2C(C)C)nc1NCc1ccc(C(N)=O)cc1	-5%
CNC1CCN(C(Cc2cccc(-c3ccncc3)c2)C(=O)c2sc3c(F)ccc(F)c3c2Cl)CC1 (stereo not given)	.	CHIKV nsP2 cell=?;NSP2 full ctr=?;Furin counter=-11%;nsP2 NS23 pep=-23%;Papain cs=-8%;nsP2pro conf qHTS=34%;HCV NS3 4A cs=i
CCNC(=O)c1ccc(-c2ccc3ncnc(NCc4ccc(C)o4)c3c2)o1	-19%
COc1ccc(/C=C/C(=O)O[C@H]2[C@@H]3C=CO[C@@H](O[C@@H]4O[C@H](CO)[C@@H](O)[C@H](O)[C@H]4O)[C@@H]3[C@@]3(CO)O[C@@H]23)cc1O	42%[10 µM]
FC(F)(F)c1ccc(CSc2nc3ncc(Br)cc3[nH]2)cc1	-4%
O=C(Cc1ccc(Cl)c(Cl)c1)Nc1ccc([S+](=O)([O-])Nc2ccc3[nH]ccc3c2)cc1	-12%
C=C(C)C(=O)O[C@H]1C[C@@](C)(O)C2(O)CCC(C)(/C=C3/OC(=O)C(COC)=C31)O2 (stereo not given in full)	?	CHIKV nsP2 cell=?;NSP2 full ctr=?;Furin counter=-10%[33.5 µM];nsP2 NS23 pep=?;Papain cs=-9%[33.5 µM];nsP2pro conf qHTS=?;HCV NS3 4A cs=?
COc1ccc(CNC(=O)[C@H]2O[C@H](CCN(C)CCc3ccccc3)CC[C@@H]2O)cc1	i
O=C(NC1CC(c2nnc(CO)n2C2CC2)C1)c1cccn2cnnc12 (stereo not given)	0%
Cc1ccc([N+](=O)[O-])[c]2c1[O][Hg]2	1.6µM*	CHIKV nsP2 cell=1.4µM*;NSP2 full ctr=?;Furin counter=1.3µM*;nsP2 NS23 pep=5.8µM*;Papain cs=-17%;nsP2pro conf qHTS=0.71µM*;HCV NS3 4A cs=0.26µM*
CC(C)c1noc(-c2cn(C3CCN(C(=O)c4ccc(Cl)s4)C3)nn2)n1 (stereo not given)	i
Cc1nc(CNc2ncnc3ccc(-c4sc(C)nc4C)cc23)cs1	-1%
SMILES	nsP2pro inh	others
CC(OC(=O)NCC1(CC(=O)O)CCCCC1)OC(=O)C(C)C (stereo not given)	-15%
C[C@@H]1[C@H](c2c(F)ccc(F)c2F)C[C@H](NC(=O)c2cnc3c(c2)C[C@@]2(C3)C(=O)Nc3ncccc32)C(=O)N1CC(F)(F)F	1%
CN(Cc1ccc(OC(F)(F)F)cc1)Cc1cccc(C(F)(F)F)c1	-8%
C=C1C(=O)O[C@@H]2C[C@]3(C)[C@@H](CCC(C)=O)[C@@H]3C[C@H]12	17%
O=C1CCN(C(=O)c2ccsc2)CCCC(C(=O)N2CCN(c3ccccn3)CC2)CCN1 (stereo not given)	0%
CCC(CC)O[C@@H]1C=C(C(=O)O)C[C@H](N)[C@H]1NC(C)=O	9%
COc1ccc(OC)c(NC(=O)CN2C(=O)c3ccccc3Sc3ccc(C(=O)N4CCCC4)cc32)c1	-5%
O=C(NC1CCOCC1)c1ccc(OC2CCN(Cc3ccccn3)CC2)cc1	3%
CC1CCC2(CC1)NC(=O)N(CC(=O)N1CCc3ccccc31)C2=O (stereo not given)	4%
CCCC1=CC2=C(CO1)C(=O)C(C)(OC(=O)c1c(C)cc(OC)cc1O)C(O)C2 (stereo not given)	-17%[10 µM]
C=C1C(=O)O[C@@H]2C[C@H](C)[C@@H]3CC(=O)C(C)=C3C[C@H]12	0.44µM*	CHIKV nsP2 cell=?;NSP2 full ctr=?;Furin counter=-7%;nsP2 NS23 pep=?;Papain cs=-3%;nsP2pro conf qHTS=?;HCV NS3 4A cs=i
C=C1[C@@H](C)C2[C@H](Cc3ccccc3)NC(=O)[C@@]23C(/C=C/C[C@H](C)C[C@@](C)(O)/C=C/[C@@H]3OC(C)=O)[C@@H]1O (stereo not given in full)	-3%
CCO[C@H]1CN(C2CCN(CCc3ccccc3)CC2)C[C@@H]1O	-2%
COC(=O)c1cc(CN2CCN(C(=N)N)CC2)cc(C(=O)N2CCN(C(=O)c3ccc(C(=N)N)cc3)CC2)c1	?	CHIKV nsP2 cell=-4%;NSP2 full ctr=15µM*;Furin counter=9.2µM*;nsP2 NS23 pep=?;Papain cs=?;nsP2pro conf qHTS=?;HCV NS3 4A cs=i
C[C@H]1Oc2cc(cnc2N)-c2c(nn(C)c2C#N)CN(C)C(=O)c2ccc(F)cc21	-9%
Cc1ccc(-c2cc3n(n2)CCCN(C(=O)c2cc(CN4CCOCC4)on2)C3)o1	1µM*	CHIKV nsP2 cell=-9%;NSP2 full ctr=15µM*;Furin counter=-7%;nsP2 NS23 pep=?;Papain cs=-5%;nsP2pro conf qHTS=7.1µM*;HCV NS3 4A cs=?
Cc1cnc(-c2ccccc2C(C)C)nc1NCC1CCN(c2cnccn2)CC1	i
Cc1cn([C@H]2O[C@@H](CO)[C@H](O)[C@H]2F)c(=O)[nH]c1=O	-15%
